{"source": "PubChem BioAssay (NCATS)", "note": "Several values for one entry are separate records, joined by “and”; a condition that tells them apart may be missing. Equal entries are not always repeated. Results filed as inconclusive are left out. Entries that show only a call come without a potency. Activity calls are given as the source filed them. Unless noted, calls come from the whole dose curve; as a rule, active = well fitted activation curve with a large enough effect; inconclusive = small, poorly fitted or top-dose-only effect; inactive = flat fitted curve, though single readings scatter.", "data": [{"biological_target": "Tumor necrosis factor (Homo sapiens) (UniProt P01375)", "sequence (P01375 whole entry, looked up)": "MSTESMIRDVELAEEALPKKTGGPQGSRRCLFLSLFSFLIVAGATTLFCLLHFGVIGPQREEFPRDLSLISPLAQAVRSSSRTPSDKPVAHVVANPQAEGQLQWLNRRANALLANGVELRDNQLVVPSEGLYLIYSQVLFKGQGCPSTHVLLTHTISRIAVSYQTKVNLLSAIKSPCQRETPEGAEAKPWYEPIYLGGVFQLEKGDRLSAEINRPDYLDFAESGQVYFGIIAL", "experiment": "qHTS assay to identify small molecules that stimulate Tumor Necrosis Factor-alpha (TNF-alpha) secretion (AID 651757; active = well fitted curve in the direction sought with a large enough effect in the signal ratio; the % refers to the signal ratio)", "settings": "Human cells, HTRF 665/615 ratio; series mostly up to 92.2 µM", "procedure,_shortened": "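THP-1 cells were exposed to compounds for 17 hrs at 37 C, after which secreted TNF-alpha was measured by homogeneous HTRF (TR-FRET) using cryptate- and XL665-labeled anti-TNF-alpha antibodies, read after 3 hr at room temperature.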", "values": [{"smiles": "Brc1ccccc1", "outcome": "inactive"}, {"smiles": "CCOP(=S)(OCC)SCSC(C)(C)C", "outcome": "inactive"}, {"smiles": "C=C(C)C#N", "outcome": "inactive"}, {"smiles": "CCSC(=O)Cl", "outcome": "inactive"}, {"smiles": "Cc1cccc([N+](=O)[O-])c1", "outcome": "inactive"}, {"smiles": "Nc1c(Cl)c(Cl)nc(C(=O)O)c1Cl", "outcome": "inactive"}, {"smiles": "CC(C)(C)OOC(C)(C)C", "outcome": "inactive"}, {"smiles": "C=C(C)C(=O)OCC1CO1", "note": "(configuration not stated)", "outcome": "inactive"}, {"smiles": "Cc1ccc([N+](=O)[O-])cc1C", "outcome": "inactive"}, {"smiles": "O=[N+]([O-])c1ccc(Cl)c(Cl)c1", "outcome": "inactive"}, {"smiles": "C=CC(=C)C", "outcome": "inactive"}, {"smiles": "Cc1ccc2ccccc2c1", "outcome": "inactive"}, {"smiles": "Nc1ccccc1Cl", "outcome": "inactive"}, {"smiles": "Clc1ccc2ccccc2c1", "outcome": "inactive"}, {"smiles": "[O-][Br+2]([O-])O", "outcome": "inactive"}, {"smiles": "Clc1nc(Cl)nc(Nc2ccccc2Cl)n1", "outcome": "inactive"}, {"smiles": "OCC1CO1", "note": "(configuration not stated)", "outcome": "inactive"}, {"smiles": "C=CCOC(=O)c1ccccc1N", "outcome": "inactive"}, {"smiles": "C=CC(N)=O", "outcome": "inactive"}, {"smiles": "CC(C)(c1ccccc1)c1ccc(O)cc1", "outcome": "inactive"}, {"smiles": "CCN(CC)c1ccccc1", "outcome": "inactive"}, {"smiles": "S=C=Nc1cccc2ccccc12", "outcome": "inactive"}, {"smiles": "N#CCCCl", "outcome": "inactive"}, {"smiles": "O=NN(CCO)CCO", "outcome": "inactive"}, {"smiles": "Cc1ccccc1N", "outcome": "inactive"}, {"smiles": "C=CCOC(C)=O", "outcome": "inactive"}, {"smiles": "CCCC(=O)Cl", "outcome": "inactive"}, {"smiles": "NC(=S)Nc1ccccc1", "outcome": "inactive"}, {"smiles": "O=C(Cl)/C=C/C(=O)Cl", "outcome": "inactive"}, {"smiles": "C=C(Cl)Cl", "outcome": "inactive"}, {"smiles": "ClCBr", "outcome": "inactive"}, {"smiles": "C=CC(=O)OCC", "outcome": "inactive"}, {"smiles": "c1nc[nH]n1", "outcome": "inactive"}, {"smiles": "c1ccc2c(c1)CCCC2", "outcome": "inactive"}, {"smiles": "CCCSC(=O)Cl", "outcome": "inactive"}, {"smiles": "Clc1cccc(C(Cl)(Cl)Cl)n1", "outcome": "inactive"}, {"smiles": "O=NN(c1ccccc1)c1ccccc1", "outcome": "inactive"}, {"smiles": "C1CCC2CCCCC2C1", "note": "(configuration not stated)", "outcome": "inactive"}, {"smiles": "CC(O)CCl", "note": "(configuration not stated)", "outcome": "inactive"}]}, {"system": "not listed separately", "experiment": "qHTS assay to identify small molecules that stimulate interleukin-8 (IL-8) secretion (AID 651758; active = well fitted activation curve with a large enough effect in the signal ratio; the % refers to the signal ratio)", "settings": "HTRF ratio (665/615); series mostly up to 92.2 µM", "procedure,_shortened": "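THP-1, 2000 cells/well; cpd 16 h, 37 C; add cryptate + XL665 anti-IL-8 Abs; RT 1-3 h; TR-FRET read.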", "values": [{"smiles": "Nc1c(Cl)c(Cl)nc(C(=O)O)c1Cl", "Potency": "inactive"}, {"smiles": "CC(C)(C)OOC(C)(C)C", "Potency": "inactive"}, {"smiles": "Cc1ccc([N+](=O)[O-])cc1C", "Potency": "inactive"}, {"smiles": "[O-][Br+2]([O-])O", "Potency": "inactive"}, {"smiles": "C=CCOC(=O)c1ccccc1N", "Potency": "inactive"}, {"smiles": "C=CC(N)=O", "Potency": "inactive"}, {"smiles": "CC(C)(c1ccccc1)c1ccc(O)cc1", "Potency": "inactive"}, {"smiles": "S=C=Nc1cccc2ccccc12", "Potency": "inactive"}, {"smiles": "N#CCCCl", "Potency": "inactive"}, {"smiles": "Cc1ccccc1N", "Potency": "inactive"}, {"smiles": "CCCC(=O)Cl", "Potency": "inactive"}, {"smiles": "C=C(Cl)Cl", "Potency": "inactive"}, {"smiles": "ClCBr", "Potency": "inactive"}, {"smiles": "CCCSC(=O)Cl", "Potency": "inactive"}, {"smiles": "Clc1cccc(C(Cl)(Cl)Cl)n1", "Potency": "inactive"}, {"smiles": "O=NN(c1ccccc1)c1ccccc1", "Potency": "inactive"}]}, {"system": "not listed separately", "experiment": "qHTS assay for environmental chemicals that activate the Aryl hydrocarbon Receptor (AhR) signaling pathway (AID 651777); note: nearly all actives have a fitted effect of over 15% in size; note: potency is the fitted concentration of half-maximal effect", "settings": "1A2-DRE human hepatoma cells, luciferase, 24 h; activation: hits give high values", "procedure,_shortened": "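1A2-DRE human hepatoma reporter line; 1,200 cells/well; cmpd or DMSO 24 h, 37 C/5% CO2; One-Glo 30 min RT; luciferase lum.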", "values": [{"smiles": "Brc1ccccc1", "activation": "-1.29% (inactive) and 1.99% (inactive)"}, {"smiles": "CCOP(=S)(OCC)SCSC(C)(C)C", "activation": "0.254% (inactive) and 2.38% (inactive)"}, {"smiles": "C=C(C)C#N", "activation": "-0.895% (inactive) and 0.596% (inactive)"}, {"smiles": "CCSC(=O)Cl", "activation": "0.624% (inactive)"}, {"smiles": "Cc1cccc([N+](=O)[O-])c1", "activation": "-1.15% (inactive) and 1.37% (inactive)"}, {"smiles": "Nc1c(Cl)c(Cl)nc(C(=O)O)c1Cl", "activation": "6.67% (inactive) and 13.8% (inactive) and 2.52% (inactive)"}, {"smiles": "CC(C)(C)OOC(C)(C)C", "activation": "-0.903% (inactive)"}, {"smiles": "C=C(C)C(=O)OCC1CO1", "note": "(configuration not stated)", "activation": "0.578% (inactive)"}, {"smiles": "Cc1ccc([N+](=O)[O-])cc1C", "activation": "-0.487% (inactive) and 1.08% (inactive)"}, {"smiles": "O=[N+]([O-])c1ccc(Cl)c(Cl)c1", "activation": "0.165% (inactive)"}, {"smiles": "C=CC(=C)C", "activation": "-0.578% (inactive)"}, {"smiles": "Cc1ccc2ccccc2c1", "activation": "1.58% (inactive)"}, {"smiles": "Nc1ccccc1Cl", "activation": "0.951% (inactive)"}, {"smiles": "Clc1ccc2ccccc2c1", "activation": "0.057% (inactive)"}, {"smiles": "[O-][Br+2]([O-])O", "activation": "0.946% (inactive) and -0.602% (inactive)"}, {"smiles": "Clc1nc(Cl)nc(Nc2ccccc2Cl)n1", "activation": "3.35% (inactive) and 3.56% (inactive)"}, {"smiles": "OCC1CO1", "note": "(configuration not stated)", "activation": "-0.664% (inactive) and -1.74% (inactive)"}, {"smiles": "C=CC(N)=O", "activation": "0.655% (inactive) and -0.766% (inactive) and 0.336% (inactive)"}, {"smiles": "CC(C)(c1ccccc1)c1ccc(O)cc1", "activation": "0.0169% (inactive) and 0.603% (inactive)"}, {"smiles": "CCN(CC)c1ccccc1", "activation": "-0.415% (inactive)"}, {"smiles": "S=C=Nc1cccc2ccccc12", "Potency": "50.1 µM (active)"}, {"smiles": "O=NN(CCO)CCO", "activation": "-0.118% (inactive)"}, {"smiles": "Cc1ccccc1N", "activation": "4.33% (inactive) and 3.03% (inactive)"}, {"smiles": "C=CCOC(C)=O", "activation": "-0.904% (inactive)"}, {"smiles": "CCCC(=O)Cl", "activation": "-2.02% (inactive)"}, {"smiles": "NC(=S)Nc1ccccc1", "activation": "0.646% (inactive) and -0.436% (inactive) and 0.133% (inactive)"}, {"smiles": "O=C(Cl)/C=C/C(=O)Cl", "activation": "-0.935% (inactive)"}, {"smiles": "ClCBr", "activation": "-0.711% (inactive)"}, {"smiles": "COc1ccc(C=O)cc1OC", "activation": "0.671% (inactive) and 1.28% (inactive)"}, {"smiles": "C=CC(=O)OCC", "activation": "-0.74% (inactive)"}, {"smiles": "c1nc[nH]n1", "activation": "-0.221% (inactive)"}, {"smiles": "c1ccc2c(c1)CCCC2", "activation": "2.13% (inactive)"}, {"smiles": "CCCSC(=O)Cl", "activation": "-0.385% (inactive)"}, {"smiles": "Clc1cccc(C(Cl)(Cl)Cl)n1", "activation": "-1.44% (inactive) and -0.611% (inactive)"}, {"smiles": "O=NN(c1ccccc1)c1ccccc1", "activation": "0.195% (inactive) and 0.974% (inactive)"}, {"smiles": "C1CCC2CCCCC2C1", "note": "(configuration not stated)", "activation": "-0.339% (inactive)"}, {"smiles": "CC(O)CCl", "note": "(configuration not stated)", "activation": "0.217% (inactive) and 1.37% (inactive)"}]}]}
